Screening data deposited in PubChem by National Center for Advancing Translational Sciences (NCATS).
Compounds with a hit are over-represented: about 17% of the library has one in this group of screens.
HepG2 tox: kills HepG2 cells in TGF-b inhibitor counter-screen | HepG2 CAGA-GFP viability, ATP luminescence, 18 h | Potency, µM (top dose mostly 46.1 µM), inactives show at the highest dose activity change, negative = cytotoxicity, hits mostly cytotoxic | 410,000 compounds, 0.76% hits | AID 588856
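CellTiter-Glo luminescence gave cytotoxicity after 18 hours at 37 degrees C. The cells were HepG2 CAGA-GFP in 1% FBS DMEM, stimulated with 500 pg/mL TGF-beta after compound addition. %Activity was normalised to no-cell wells (complete cell-killing) and DMSO (no toxicity), and curves were fitted and classified.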
DT40 TDP1 no CPT: qHTS for Inhibitors of human tyrosyl-DNA phosphodiesterase 1 (TDP1): qHTS in cells in absence of CPT | Potency, µM (top dose mostly 46.2 µM), for inactives: at the top dose activity change, negative = growth inhibition, most hits filed as inhibitors | AID 686978, 2013 | DT40 Tdp1-/- hTDP1 cells, no CPT, ATP luminescence, 48 h | 420,000 compounds, 15% hits; further: on the % scale 0 is the no-effect control and ±100 the full control effect; nearly all actives have a fitted effect of over 55% in size
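Cells were dispensed at 400 per well, compounds added by pin tool, plates incubated ≥48 hr at 37 °C, then CellTiter-Glo added for 30 min at room temperature before luminescence reading. Line: DT40 Tdp1-/- complemented with hTDP1; camptothecin omitted.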
HT1080 IDH1KD tx: HT-1080 IDH1 knockdown cell toxicity (counter line). HT-1080 IDH1 knockdown viability, ATP luminescence, 48 h. Potency, µM (doses to about 46.1 µM), inactives show at the top dose activity, negative = toxicity, hits mostly cytotoxic. 360,000 compounds, 2% hits;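 further: 0% = DMSO wells and -100% = cell-free medium wells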
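Luminescent ATP read-out (CellTiter-Glo, 10 min at room temperature) after 48 h compound exposure at 37 °C gave viability of IDH1-knockdown HT-1080 cells. Activity was normalised to DMSO and cell-free wells, then fitted as concentration-response curves.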
TGFb SMAD3 inh: inhibitors of TGF-b signaling | Potency, µM (highest dose often 46.1 µM), without a hit: at the top dose activity, negative = inhibition, usual class: inhibitors | 410,000 compounds, 1.2% hits | HepG2 CAGA-GFP TGF-b/SMAD3 reporter, GFP fluorescence, 18 h; TGF-beta stimulated, 500 pg/mL final; further: on the % scale 0 is the no-effect control and ±100 the full control effect; nearly all actives have a fitted effect of over 65% in size
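TGF-beta reporter screen: HEPG2 CAGA-GFP, 1% FBS, 500 pg/mL TGF-beta final, 18 h; per-cell GFP summed per well; curves fitted and categorized by class.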
HT1080-NT tox: kills 2HG-producing HT-1080-NT fibrosarcoma cells; AID 686970; Potency, µM (top dose mostly 46.1 µM), inactives show top-dose activity, negative = less viability, hits mostly cytotoxic; HT-1080-NT fibrosarcoma viability, CellTiter-Glo ATP luminescence, 48 h; 360,000 compounds, 1.6% hits;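 further: NT is the 2HG producing partner of a matched IDH1 knockdown line; 0% = DMSO-treated cells and -100% = media-only wells without cells; nearly all actives have a fitted effect of over 55% in size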
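HT-1080-NT; 750 cells/well; 5% FBS RPMI; 48 h compound, 37 degrees C; CellTiter-Glo luminescence; curve fitting and curve-class assignment.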
TDP1 cell CPT: growth inhibition of DT40 Tdp1-/-;hTDP1 cells with camptothecin (screen for TDP1 inhibitors). chicken DT40 Tdp1-/-;hTDP1 cells + 20 nM CPT, ATP luminescence, 48 h. 420,000 compounds, 12% hits. Potency, µM (series often up to 46.2 µM), inactives show top-dose activity change, negative = growth inhibition, actives largely listed as inhibitors; further: on the % scale 0 is the no-effect control and ±100 the full control effect; nearly all actives have a fitted effect of over 55% in size
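Cell growth measured by CellTiter-Glo luminescence after a minimum 48 h, 37 C compound exposure with 20 nM CPT in Tdp1-knockout DT40 cells stably expressing hTDP1, seeded 400/well; qHTS titration format.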
* marks the source's active call; other numbers are inactive results; ? = inconclusive; / = not tested or not shown; [ ] = another dose, or the depositor's remark. The call rests on the fitted dose curve; in most records, active means well fitted curve in the direction sought with a large enough effect; inconclusive means small, poorly fitted or top-dose-only effect, or another doubt; inactive means no such curve, though single readings can be large; an effect the other way counts as inactive or inconclusive. Potency means the concentration at half of the fitted maximal effect.

SMILES | HepG2 tox | DT40 TDP1 no CPT | HT1080 IDH1KD tx | TGFb SMAD3 inh | HT1080-NT tox | TDP1 cell CPT
O=C1C(c2ccccc2)CN1Cc1ccccc1 (configuration not stated) | 8% | 3% | -12% | 2% | 15% | -25%
COc1ccc(C)cc1S(=O)(=O)n1cnc2ccccc21 | 2% | 15µM* | -10% | 6% | 1% | 13µM*
Cn1cc(-c2nc3cnc(Oc4ccccc4)nc3n(CCC#N)c2=O)c2ccccc21 | / | 9% | / | / | / | 12%
Cc1c(Cl)cccc1NC(=O)c1ccco1 | 2% | -3% | 22% | -1% | 8% | 12%
COc1ccc(Cl)cc1NC(=O)COc1cccc2c(=O)n(C)ccc12 | 7% | ? | / | 30% | / | -2%
Cc1ccccc1-c1nc2c3c(-c4ccccc4)c(-c4ccccc4)oc3ncn2n1 | -13% | -7% | / | -26% | / | 4%
O=C(COc1ccccc1)NCCSCc1ccccc1Cl | 5% | -4% | 7% | 1% | 5% | 2%
Cc1ccc(-c2nnc(-c3cccc(NC(=O)c4cccs4)c3)o2)cc1 | -17% | 23µM* | -14% | -1% | -2% | ?
O=C(/C=C/c1ccccc1)Nc1ccc(Cl)cn1 | -8% | 3.3µM* | 4.6µM* | -21% | ? | 2.6µM*
Cc1ccc(C)c(N2CCN(C(=O)CCNC(=O)Cn3ccc4ccccc4c3=O)CC2)c1 | -27% | ? | 0% | -12% | 7% | -17%
CC(C)NS(=O)(=O)c1ccc(CCC(=O)Nc2cc(Cl)ccc2Oc2ccccc2)cc1 | 7% | 23µM* | -10% | -32% | -12% | 23µM*
CCCCCCCCN1C(=O)[C@H](CC(=O)N2CCCC2)C[C@@]2(C(=O)OC)CCCCC=C12 | / | 18µM* | ? | / | ? | 16µM*
COc1ccc(-c2nc(CN3CCC(C(=O)NCCc4ccccc4)CC3)c(C)o2)cc1OC | -25% | ? | / | -29% | / | -29%
CN(C)c1ccc(CNC(=O)c2ccccc2NC(=O)c2nsc3ccccc23)cc1 | 0% | 13µM* | / | 0% | / | 16µM*
Cc1cc(N2CCN(C)CC2)nc2ccc(NC(=O)CCC(=O)NCCc3ccc(Cl)cc3)cc12 | -18% | ? | 27% | -14% | 3% | 7%
CCN1C(=O)c2ccccc2Sc2ccc(NC(=O)Nc3cccc([N+](=O)[O-])c3C)cc21 | 6% | ? | / | ? | / | 21µM*
O=C(C1=NNCC1c1ccccc1)C1OC1c1ccccc1 (configuration not stated) | -28% | ? | -18% | -21% | -2% | -18%
COc1ccc(OC)c(S(=O)(=O)N/N=C\c2cn(CC(N)=O)c3ccccc23)c1 | 0% | ? | ? | 18% | -22% | 13µM*
CCCCN(C)CCCNC(=O)CN1N=C(c2ccc(Cl)cc2)CCC1=O | -8% | -29% | 17% | 14% | 0% | -14%
O=S(=O)(NCc1cn2ccsc2n1)c1cccs1 | -1% | -15% | 9% | 27% | 7% | -2%
CCCc1nc2ccc(C(=O)OC)cn2c1Cc1ccccc1 | 14% | 29µM* | -23% | -9% | -14% | ?
O=C(COC(=O)c1ccccc1NC(=O)c1ccccc1)c1ccc([N+](=O)[O-])cc1 | -3% | ? | -6% | -17% | 2% | 23µM*
CC1CCN(Cc2c(O)ccc3c(=O)c(-c4cccc(Cl)c4)c(C(F)(F)F)oc23)CC1 | 1% | 20% | / | -4% | / | 1%
CCc1ccc(NS(=O)(=O)c2c(C(=O)N3CCOCC3)c(C)n(C)c2C)cc1 | -31% | 6% | 5% | 2% | 11% | -3%
O=C(CSc1nc2ccccc2c(=O)[nH]1)c1cccs1 | -23% | 16µM* | -3% | 12% | -3% | 8.2µM*
SMILES | HepG2 tox | DT40 TDP1 no CPT | HT1080 IDH1KD tx | TGFb SMAD3 inh | HT1080-NT tox | TDP1 cell CPT
Cn1c(=O)n(C)c2cc(NC(=O)c3ccc(F)cc3)ccc21 | -26% | -2% | -3% | -13% | -9% | 6%
O=[N+]([O-])c1ccc(-c2c(-c3ccccc3)ncc3ccc(F)cc23)cc1 | -33% | ? | -6% | -20% | -15% | ?
O=C(NCC1(c2ccccc2)CCCC1)C1(c2ccccc2)CCCC1 | -12% | ? | ? | ? | ? | ?
Cc1sc2nc(CN(C(=O)NC3CCCCC3)C3CCCCC3)[nH]c(=O)c2c1C | -6% | 21µM* | 17%[9.24 µM] | 12% | -22% | 18µM*
CC(=O)Nc1ccc(Sc2ncccc2C(=O)Nc2ccc(OC(F)(F)F)cc2)cn1 | -2% | 5.2µM* | -2% | 2% | -10% | 6.5µM*
COc1ccc(NS(=O)(=O)c2ccc(N3CCCCS3(=O)=O)cc2)cc1Cl | 0% | 4.6µM* | / | -42% | / | 8.2µM*
Cc1ccc(F)cc1C(=O)N1CCCCC1c1cc(C(=O)Nc2ccccc2)no1 (configuration not stated) | -6% | ? | 12% | 6% | 23% | ?
CSc1cccc(N2CC(C(=O)N3CCN(S(=O)(=O)c4ccccc4Cl)CC3)CC2=O)c1 (configuration not stated) | -25% | 23µM* | -11% | ? | 2% | ?
COc1ccc(-c2nc(C)c(CCNC(=O)C(=O)Nc3ccccc3OC)s2)cc1 | -5% | / | / | 2% | / | /
COc1ccccc1C(=O)Nc1ccc2c(c1)CN(C(=O)CSC)CC2 | -15% | ? | 10µM* | -14% | 13µM* | ?
